Screening results deposited in PubChem BioAssay by Johns Hopkins Ion Channel Center.
KCNQ2 inh: rat KCNQ2 potassium channel inhibitors, primary screen, cell-based, CHO-K1, FluxOR thallium flux, B-score; B-score at 10 µM; Potassium voltage-gated channel subfamily KQT member 2 (Rattus norvegicus), O88943; hit rate 1.1% among 310,000; AID 2156, 2009; 20 min; hits give low values;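 active = fluorescence ratio B-score at most minus 3 library SDs, with starting brightness B-score within 2 library SDs, cut at about -5.5 in these data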
Target sequence (O88943 whole entry, looked up): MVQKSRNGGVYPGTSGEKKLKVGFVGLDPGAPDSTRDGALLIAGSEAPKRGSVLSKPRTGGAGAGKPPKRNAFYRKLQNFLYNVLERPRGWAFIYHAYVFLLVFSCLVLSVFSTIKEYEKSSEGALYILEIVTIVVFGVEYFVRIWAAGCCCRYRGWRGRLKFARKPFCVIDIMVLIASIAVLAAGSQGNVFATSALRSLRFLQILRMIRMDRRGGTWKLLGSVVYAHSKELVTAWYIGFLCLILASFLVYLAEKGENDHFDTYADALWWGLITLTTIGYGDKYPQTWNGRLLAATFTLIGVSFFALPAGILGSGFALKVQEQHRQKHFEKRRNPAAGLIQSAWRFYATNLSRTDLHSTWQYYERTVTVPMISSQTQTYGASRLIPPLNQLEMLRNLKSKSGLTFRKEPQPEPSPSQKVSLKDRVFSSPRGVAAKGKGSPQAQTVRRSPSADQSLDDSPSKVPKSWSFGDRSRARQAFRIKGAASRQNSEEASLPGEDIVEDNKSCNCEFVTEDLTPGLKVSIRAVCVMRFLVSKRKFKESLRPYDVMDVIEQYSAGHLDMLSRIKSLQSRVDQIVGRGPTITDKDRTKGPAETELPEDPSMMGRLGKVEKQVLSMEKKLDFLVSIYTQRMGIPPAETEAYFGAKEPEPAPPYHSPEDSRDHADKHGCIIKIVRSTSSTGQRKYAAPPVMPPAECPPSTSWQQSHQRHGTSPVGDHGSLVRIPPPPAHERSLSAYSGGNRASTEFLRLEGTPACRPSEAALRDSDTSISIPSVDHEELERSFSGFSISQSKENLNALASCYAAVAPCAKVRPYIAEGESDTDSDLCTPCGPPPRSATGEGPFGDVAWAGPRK
KCNQ2 enhance: potentiators of rat KCNQ2 potassium channel; CHO-K1 KCNQ2, FluxOR thallium flux fluorescence; hits give high values; B-score at 10 µM; hit rate 0.54% among 310,000; AID 2239, 2010;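 active = fluorescence ratio B-score at least 3 SD of library B-scores, with initial fluorescence B-score within 3 of them, cut at about 5.3 in these data; same plate scores as AID 2156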;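 note: B-score of peak minus minimum over baseline fluorescence ratio after K+ and Tl+ stimulus; positive B-score means potentiation of KCNQ2 with more thallium influx and brighter signal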
Numbers without * were called inactive. A selection: hits, their analogues and other compounds. The true share with any hit is near 1.6%.

For Cc1cc(C)cc(C(=O)O/N=C(\N)c2ccc(Br)cc2)c1 the results were KCNQ2 inh -6.8* and KCNQ2 enhance -6.8.
Screening COc1ccc(S(=O)(=O)N2CCCCCC2)cc1C(=O)Nc1ccccn1 returned KCNQ2 inh inactive and KCNQ2 enhance 0.56.
COc1ccc(N2CCN(C(=O)CSc3ncnc4scc(-c5ccc(C)cc5)c34)CC2)cc1 was read as KCNQ2 inh -5.6* and KCNQ2 enhance -5.6.
For O=C(NCc1ccc(F)cc1)C(=O)NCC1OCCN1C(=O)c1cccs1 (stereo not drawn) the results were KCNQ2 inh inactive.
Screening CSc1ncccc1C(=O)N1CCCC(N2CCN(c3ccccc3F)CC2)C1 (stereo not drawn) returned KCNQ2 inh inactive and KCNQ2 enhance 0.53.
`CCOC(=O)c1sc(NC(=S)NC(=O)c2ccco2)nc1C` gave KCNQ2 inh inactive and KCNQ2 enhance 5.7*.
`CC1CC(C)CN(C(=O)c2ccc3c(c2)N(Cc2ccccc2)CCS3)C1` (stereo not drawn) gave KCNQ2 inh -6.2* and KCNQ2 enhance -6.2.
`C=CCN1C(=O)c2ccc(C(=O)N3CCN(S(=O)(=O)c4ccccc4Br)CC3)cc2C1=O` gave KCNQ2 inh inactive and KCNQ2 enhance 0.71.
`Cc1ccc(NC(=O)COC(=O)Cc2ccsc2)c(C)c1` gave KCNQ2 inh inactive and KCNQ2 enhance 0.06.
Screening COc1ccc2nc(-n3c(C)ccc3C)sc2c1 returned KCNQ2 inh inactive and KCNQ2 enhance 0.47.
Screening Cc1cc(C)n(-c2nc3ccccc3nc2N2CCN(C(=O)c3ccc(F)cc3)CC2)n1 returned KCNQ2 inh inactive.
`CCn1c(C)c(C)c2cc(C(=O)NC3CCCCCC3)ccc21` gave KCNQ2 inh inactive.
CC1(C)CCc2cc(-c3ccnc(=S)[nH]3)ccc2O1 was read as KCNQ2 inh inactive.
For CCOc1ccc(S(=O)(=O)N(CC)CC)cc1NC(=O)c1ccc(N2CCCC2=O)cc1 the results were KCNQ2 inh inactive and KCNQ2 enhance 1.1.
Screening COc1ccc(-c2cc(C(=O)NNC(=O)c3csc(N4CCOCC4)n3)c3ccccc3n2)cc1OC returned KCNQ2 inh inactive and KCNQ2 enhance 0.04.
`O=C(NNC(=S)Nc1ccccc1)c1cc(-c2cccnc2)nc2ccccc12` gave KCNQ2 inh -6.1* and KCNQ2 enhance -6.1.
Screening Cc1cc2ncn(-c3ncnc4sc5c(c34)CCCC5)c2cc1C returned KCNQ2 inh inactive.
COC(=O)CSc1nnc(CNc2ccc(Cl)cc2)n1-c1ccccc1 was read as KCNQ2 inh -5.8* and KCNQ2 enhance -5.8.
`O=C(c1ccc(Cl)c(Cl)c1)N1CCC(=O)N(C(CO)Cc2ccccc2)CC1` (stereo not drawn) gave KCNQ2 inh inactive and KCNQ2 enhance 1.1.
Cc1ccc(NC(=O)CC(N)=S)cc1 was read as KCNQ2 inh inactive.
`Cc1ccc(-c2nnc(SCC(=O)N(CC(C)C)c3c(N)n(Cc4ccccc4)c(=O)[nH]c3=O)n2N)cc1` gave KCNQ2 inh inactive.
CCC(C)n1c(NC(=O)c2ccccc2)c(C#N)c2nc3ccccc3nc21 (stereo not drawn) was read as KCNQ2 inh inactive.
For COc1ccc(Cl)cc1NC(=O)CN(C)C(=O)Cc1n[nH]c(=O)c2ccccc12 the results were KCNQ2 inh inactive.
For COc1ccc(CCNC(=O)C(=O)NCC2CCCN2S(=O)(=O)c2ccccc2)cc1OC (stereo not drawn) the results were KCNQ2 inh inactive.
COc1cc(-c2nnc(SCc3ccccc3Cl)o2)cc(OC)c1OC was read as KCNQ2 inh -6.8* and KCNQ2 enhance -6.8.
For CC(C)Cc1nc(N2CCN(C(=O)c3ccco3)CC2)c(C#N)c2c1CCC2 the results were KCNQ2 inh inactive.
Cc1ccc(OCCN2CCN(c3ncnc4sc(C)c(C)c34)CC2)cc1 was read as KCNQ2 inh inactive.
`CCOC(=O)c1c(C)[nH]c(C(=O)N2CCC(C(=O)OCC)CC2)c1C` gave KCNQ2 inh inactive and KCNQ2 enhance 0.36.
`S=C(Nc1ccc(Cl)cc1Cl)NC1CCN(Cc2ccccc2)CC1` gave KCNQ2 inh inactive and KCNQ2 enhance 0.91.
For CCOC(=O)C1CCN(C(c2cc3ccc(C)c(C)c3[nH]c2=O)c2nnnn2C2CCCCC2)CC1 (stereo not drawn) the results were KCNQ2 inh inactive.
For O=C(CN1C(=O)COc2ccc(S(=O)(=O)N3CCCC3)cc21)NC1CCCCCCC1 the results were KCNQ2 inh inactive and KCNQ2 enhance 11*.
Screening CC(C)(C)NC(=S)NC(=O)C12CCC3CC(CC(C3)C1)C2 returned KCNQ2 inh -5.7* and KCNQ2 enhance -5.7.
`Cc1cccc(CSCCNC(=O)COc2ccc(Cl)cc2)c1` gave KCNQ2 inh inactive.
`N/C(CC1CC1(Cl)Cl)=N\OC(=O)c1ccccc1` (stereo not drawn) gave KCNQ2 inh -8.6* and KCNQ2 enhance -8.6.
For CCn1c(NCc2cccc(OC)c2OC)nc2ccccc21 the results were KCNQ2 inh -6.1* and KCNQ2 enhance -6.1.
For COCCCN(C(=O)c1cc(-c2ccco2)nc2ccccc12)c1c(N)n(Cc2ccccc2)c(=O)[nH]c1=O the results were KCNQ2 inh inactive and KCNQ2 enhance 0.49.
For COc1ccc(C(=O)N(Cc2ccco2)Cc2cccs2)c(O)c1 the results were KCNQ2 inh inactive.
Screening COc1cc(OC)c(OC)cc1/C=C1\Oc2cc(OCC(=O)N3Cc4ccccc4C[C@H]3C(=O)O)ccc2C1=O returned KCNQ2 inh inactive.
Screening N=c1n(Cc2ccccc2)c2ccccc2n1CC(O)c1ccco1 (stereo not drawn) returned KCNQ2 inh inactive and KCNQ2 enhance 0.66.
Screening O=C(C1COc2ccccc2O1)N1CCN(c2ccccc2Cl)CC1 (stereo not drawn) returned KCNQ2 inh -7.4* and KCNQ2 enhance -7.4.
`COC(=O)C1=C(C)N(CCc2ccccc2)C(=O)/C1=C\c1ccco1` gave KCNQ2 inh -5.9* and KCNQ2 enhance -5.9.
For CCOc1ccc(S(=O)(=O)N(CC)CC(=O)NC2CC2)cc1 the results were KCNQ2 inh inactive and KCNQ2 enhance 0.32.
CCCCc1cc(=O)oc2cc(OCC(=O)Nc3cccnc3)c(Cl)cc12 was read as KCNQ2 inh inactive and KCNQ2 enhance 1.1.
Screening CCNC(=O)CSc1nnc(C2CC2)n1-c1ccccc1 returned KCNQ2 inh inactive.
CCc1ccc(/C=C2/C(=O)N(c3ccccc3)C(=S)N2CC(=O)OC)s1 was read as KCNQ2 inh inactive.
`C=CCn1c(=O)c(C(=O)Nc2ccccc2C(=O)OCC)c(O)c2ccccc21` gave KCNQ2 inh inactive.
For COc1cccc(CNC(=O)c2nnn(CC(=O)Nc3cccc(C)c3)c2N)c1 the results were KCNQ2 inh inactive and KCNQ2 enhance 1.4.
Screening Cc1ccc([N+](=O)[O-])cc1NC(=O)CN(C1CCCCC1)S(=O)(=O)c1ccc(Cl)cc1 returned KCNQ2 inh -7.9* and KCNQ2 enhance -7.9.
`O=C(CSc1ccc2nnc(-c3ccccn3)n2n1)Nc1ccccc1F` gave KCNQ2 inh inactive.
COc1ccccc1-c1cnn2c(NCCc3ccccc3)cc(C)nc12 was read as KCNQ2 inh -7.1* and KCNQ2 enhance -7.1.
